“And” between values parts separate entries of the source, which are not always exact repeats. Equal entries are not always repeated. About 2,000 (36%) of roughly 5,500 compounds were called active. Another 18% or so got no clear call; they are omitted. No stated cut-off is given here; in the data, active means normalized growth mostly below about 0.91 (no sharp cut-off); inconclusive means no clear call, values can overlap the other calls; inactive means mostly above about 0.92. This is one part of the list.
Experiment: chemical genetic growth profiling, strain panel (AID 1159580);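 further: tested at 20 µM; growth read once vehicle control cultures reached saturation at 30 °C; 1 = growth at the plate median or of vehicle wells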
Details: growth OD
[1] = S. cerevisiae deletion strains, locus YAL013W, strain DEP1, stronger effect = lower value
[2] = S. cerevisiae deletion strains, locus YBR229C, strain ROT2, stronger effect = lower value
[3] = S. cerevisiae deletion strains, locus YDL101C, strain DUN1, stronger effect = lower value
[4] = S. cerevisiae deletion strains, locus YDL134C, strain PPH21, stronger effect = lower value
[5] = S. cerevisiae deletion strains, locus YDR150W, strain NUM1, stronger effect = lower value
[6] = S. cerevisiae deletion strains, locus YEL061C, strain CIN8, stronger effect = lower value
[7] = S. cerevisiae deletion strains, locus YGR078C, strain PAC10, stronger effect = lower value
[8] = S. cerevisiae deletion strains, locus YGR229C, strain SMI1, stronger effect = lower value
[9] = S. cerevisiae deletion strains, locus YHR030C, strain SLT2, stronger effect = lower value
[10] = S. cerevisiae deletion strains, locus YHR087W, strain rtc3, stronger effect = lower value
[11] = S. cerevisiae deletion strains, locus YJR043C, strain POL32, stronger effect = lower value
[12] = S. cerevisiae deletion strains, locus YJR075W, strain HOC1, stronger effect = lower value
[13] = S. cerevisiae deletion strains, locus YKL190W, strain CNB1, stronger effect = lower value
[14] = S. cerevisiae deletion strains, locus YLR039C, strain RIC1, stronger effect = lower value
[15] = S. cerevisiae deletion strains, locus YLR058C, strain SHM2 (second series), stronger effect = lower value
[16] = S. cerevisiae deletion strains, locus YLR085C, strain ARP6, stronger effect = lower value
[17] = S. cerevisiae deletion strains, locus YLR262C, strain YPT6, stronger effect = lower value
[18] = S. cerevisiae deletion strains, locus YML094W, strain GIM5, stronger effect = lower value
[19] = S. cerevisiae deletion strains, locus YMR219W, strain ESC1, stronger effect = lower value
[20] = S. cerevisiae deletion strains, locus YMR263W, strain SAP30, stronger effect = lower value
[21] = S. cerevisiae deletion strains, locus YMR307W, strain GAS1, stronger effect = lower value
[22] = S. cerevisiae deletion strains, locus YNL153C, strain GIM3, stronger effect = lower value
[23] = S. cerevisiae deletion strains, locus YNL298W, strain CLA4 (second series), stronger effect = lower value
[24] = S. cerevisiae deletion strains, locus YNL322C, strain KRE1, stronger effect = lower value
[25] = S. cerevisiae deletion strains, locus YNR030W, strain Alg12, stronger effect = lower value
[26] = S. cerevisiae deletion strains, locus YPL055C, strain LGE1, stronger effect = lower value
[27] = S. cerevisiae deletion strains, locus YPL241C, strain CIN2, stronger effect = lower value
[28] = S. cerevisiae deletion strains, locus YPR135W, strain CTF4, stronger effect = lower value
[29] = S. cerevisiae deletion strains, locus YOL006C, strain TOP1, stronger effect = lower value
[30] = S. cerevisiae strains, strain wild type, stronger effect = lower value

Measured: normalized growth

O=C(NNC(=S)Nc1cccc(Cl)c1)c1ccncc1
inactive: [1] 0.977 | [2] 0.996 | [3] 0.983 | [4] 0.995 | [5] 0.95 | [6] 1 | [7] 0.983 | [8] 0.997 | [9] 1 | [10] 1 | [11] 0.98 | [12] 1.01 | [13] 1.01 | [14] 1.04 | [15] 0.981 | [16] 0.989 | [17] 0.99 | [18] 1.01 | [19] 0.991 | [20] 0.994 | [21] 1.02 | S. cerevisiae deletion strains, locus YNL128W, strain TEP1, stronger effect = lower value 0.995 | [22] 0.986 | [23] 0.965 | [24] 0.991 | [25] 0.951 | [26] 0.914 | [27] 0.992 | [28] 0.938

O=C(NNC(=S)Nc1cccc(Cl)c1)C1CC1
active: [6] 0.857 | [9] 0.489 | [13] 0.913 | [14] 0.749 | [16] 0.673 | [18] 0.796 | [23] 0.782 | [25] 0.859 | [29] 0.384 | [26] 0.735 | [27] 0.784
inactive: [1] 0.987 | [2] 0.951 | [3] 0.963 | [4] 0.99 | [5] 0.917 | [7] 0.956 | [8] 1 | [10] 0.986 | S. cerevisiae deletion strains, locus YJL187C, strain SWE1, stronger effect = lower value 0.967 | [11] 0.942 | [12] 0.986 | [15] 0.998 | [17] 0.949 | [19] 0.988 | [20] 0.975 | [21] 0.684 | [22] 0.965 | [24] 1.05 | [28] 0.69 | [30] 0.953

C[C@@H]1O[C@@H](O[C@H]2[C@H](Oc3cc(O)c4c(=O)cc(-c5ccc(O)cc5)oc4c3)O[C@H](CO)[C@@H](O)[C@@H]2O)[C@H](O)[C@H](O)[C@H]1O
inactive: [1] 0.994 | S. cerevisiae deletion strains, locus YBR021W, strain FUR4, stronger effect = lower value 1 | [2] 1 | S. cerevisiae deletion strains, locus YCL029C, strain bik1, stronger effect = lower value 0.977 | S. cerevisiae deletion strains, locus YDL035C, strain GPR1, stronger effect = lower value 1 | S. cerevisiae deletion strains, locus YDL074C, strain BRE1, stronger effect = lower value 0.933 | [3] 0.998 | [4] 1.07 | S. cerevisiae deletion strains, locus YDL185W, strain tfp1, stronger effect = lower value 0.95 | S. cerevisiae deletion strains, locus YDL192W, strain arf1, stronger effect = lower value 0.998 | S. cerevisiae deletion strains, locus YDR101C, strain arx1, stronger effect = lower value 0.937 | S. cerevisiae deletion strains, locus YDR162C, strain NBP2, stronger effect = lower value 1.01 | S. cerevisiae deletion strains, locus YDR318W, strain mcm21, stronger effect = lower value 1 | S. cerevisiae deletion strains, locus YDR388W, stronger effect = lower value 0.996 | S. cerevisiae deletion strains, locus YDR502C, strain sam2, stronger effect = lower value 0.99 | [6] 1 | S. cerevisiae deletion strains, locus YER110C, stronger effect = lower value 0.982 | S. cerevisiae deletion strains, locus YER155C, strain BEM2, stronger effect = lower value 0.991 | S. cerevisiae deletion strains, locus YER167W, strain BCK2, stronger effect = lower value 0.994 | S. cerevisiae deletion strains, locus YGL078C, strain dbp3, stronger effect = lower value 0.981 | S. cerevisiae deletion strains, locus YGL086W, strain mad1, stronger effect = lower value 0.954 | S. cerevisiae deletion strains, locus YGL248W, strain PDE1, stronger effect = lower value 1.02 | S. cerevisiae deletion strains, locus YGR135W, strain pre9, stronger effect = lower value 1.02 | S. cerevisiae deletion strains, locus YGR252W, strain gcn5, stronger effect = lower value 1.11 | [9] 0.989 and 1.02 | S. cerevisiae deletion strains, locus YHR079C, strain IRE1 (second series), stronger effect = lower value 0.976 | S. cerevisiae deletion strains, locus YHR079C, strain IRE1, stronger effect = lower value 1.03 | S. cerevisiae deletion strains, locus YHR094C, strain hxt1, stronger effect = lower value 0.99 | S. cerevisiae deletion strains, locus YHR129C, strain ARP1, stronger effect = lower value 1.02 | S. cerevisiae deletion strains, locus YHR200W, strain rpn10, stronger effect = lower value 0.988 | S. cerevisiae deletion strains, locus YIL066C, strain RNR3, stronger effect = lower value 0.994 | S. cerevisiae deletion strains, locus YIL073C, strain SPO22, stronger effect = lower value 0.981 | S. cerevisiae deletion strains, locus YIL125W, strain kgd1, stronger effect = lower value 0.972 | S. cerevisiae deletion strains, locus YIR030C, strain dcg1, stronger effect = lower value 0.983 | S. cerevisiae deletion strains, locus YJL095W, strain BCK1, stronger effect = lower value 1.03 and 0.992 | S. cerevisiae deletion strains, locus YJL134W, strain LCB3, stronger effect = lower value 0.992 | S. cerevisiae deletion strains, locus YJL168C, strain set2, stronger effect = lower value 1 | S. cerevisiae deletion strains, locus YJL187C, strain SWE1 (second series), stronger effect = lower value 0.995 | [11] 0.993 | S. cerevisiae deletion strains, locus YJR066W, strain TOR1, stronger effect = lower value 0.981 | S. cerevisiae deletion strains, locus YKL009W, strain mrt4, stronger effect = lower value 0.955 | S. cerevisiae deletion strains, locus YKL068W, stronger effect = lower value 0.987 | S. cerevisiae deletion strains, locus YKL085W, strain MDH1 (second series), stronger effect = lower value 0.981 | S. cerevisiae deletion strains, locus YKL085W, strain MDH1, stronger effect = lower value 0.981 | S. cerevisiae deletion strains, locus YKR001C, strain vps1, stronger effect = lower value 0.982 | [14] 0.963 | S. cerevisiae deletion strains, locus YLR058C, strain SHM2, stronger effect = lower value 0.998 | S. cerevisiae deletion strains, locus YLR102C, strain apc9, stronger effect = lower value 0.987 | S. cerevisiae deletion strains, locus YLR113W, strain HOG1, stronger effect = lower value 0.967 | [17] 0.95 | S. cerevisiae deletion strains, locus YLR268W, strain sec22, stronger effect = lower value 0.951 | S. cerevisiae deletion strains, locus YLR330W, strain CHS5, stronger effect = lower value 0.979 | S. cerevisiae deletion strains, locus YLR342W, strain FKS1 (second series), stronger effect = lower value 1.01 | S. cerevisiae deletion strains, locus YLR371W, strain rom2, stronger effect = lower value 0.98 | S. cerevisiae deletion strains, locus YLR418C, strain cdc73, stronger effect = lower value 1.01 | S. cerevisiae deletion strains, locus YML016C, strain PPZ1, stronger effect = lower value 0.995 | S. cerevisiae deletion strains, locus YML032C, strain rad52, stronger effect = lower value 1.04 | S. cerevisiae deletion strains, locus YML124C, strain tub3, stronger effect = lower value 0.978 | S. cerevisiae deletion strains, locus YMR078C, strain ctf18, stronger effect = lower value 0.975 | S. cerevisiae deletion strains, locus YMR223W, strain ubp8, stronger effect = lower value 1 | [20] 0.985 | [21] 1.05 | S. cerevisiae deletion strains, locus YNL067W, strain RPL9B, stronger effect = lower value 0.999 | S. cerevisiae deletion strains, locus YNL183C, strain NPR1, stronger effect = lower value 0.963 | S. cerevisiae deletion strains, locus YNL233W, strain BNI4, stronger effect = lower value 0.988 | S. cerevisiae deletion strains, locus YNL250W, strain rad50, stronger effect = lower value 0.955 | S. cerevisiae deletion strains, locus YNL271C, strain bni1, stronger effect = lower value 0.981 | S. cerevisiae deletion strains, locus YNL298W, strain CLA4, stronger effect = lower value 0.991 | S. cerevisiae deletion strains, locus YNL307C, strain MCK1, stronger effect = lower value 0.971 | S. cerevisiae deletion strains, locus YNR052C, strain pop2, stronger effect = lower value 1.01 | [29] 0.99 | S. cerevisiae deletion strains, locus YOL012C, strain htz1 0.768 | S. cerevisiae deletion strains, locus YOL147C, strain pex11, stronger effect = lower value 0.992 | S. cerevisiae deletion strains, locus YOR061W, strain CKA2, stronger effect = lower value 0.997 | S. cerevisiae deletion strains, locus YOR069W, strain VPS5, stronger effect = lower value 0.994 | S. cerevisiae deletion strains, locus YOR136W, strain idh2, stronger effect = lower value 0.965 | S. cerevisiae deletion strains, locus YOR144C, strain elg1, stronger effect = lower value 0.996 | S. cerevisiae deletion strains, locus YOR184W, strain ser1, stronger effect = lower value 0.993 | S. cerevisiae deletion strains, locus YOR231W, strain MKK1, stronger effect = lower value 0.989 | S. cerevisiae deletion strains, locus YOR316C, strain cot1, stronger effect = lower value 0.981 | S. cerevisiae deletion strains, locus YPL256C, strain CLN2, stronger effect = lower value 1 | S. cerevisiae deletion strains, locus YPR119W, strain clb2, stronger effect = lower value 0.978 | S. cerevisiae deletion strains, locus YPR141C, strain kar3, stronger effect = lower value 0.986 | S. cerevisiae deletion strains, locus YPR163C, strain tif3, stronger effect = lower value 0.992 | S. cerevisiae deletion strains, locus YPR167C, strain met16, stronger effect = lower value 0.981 | S. cerevisiae deletion strains, strain wtn01, stronger effect = lower value 0.948 | [30] 0.998

CC(C)(C)NCC(O)COc1cccc2[nH]c(=O)[nH]c12 (stereo not given)
inactive: S. cerevisiae deletion strains, locus YAL040C, strain CLN3, stronger effect = lower value 1.02 | S. cerevisiae deletion strains, locus YCL061C, strain MRC1 (second series), stronger effect = lower value 1.01 | [5] 1 | S. cerevisiae deletion strains, locus YDR363W, strain ESC2, stronger effect = lower value 1.01 | S. cerevisiae deletion strains, locus YER002W, strain NOP16, stronger effect = lower value 1.02 | [12] 1.01 | [20] 1 | S. cerevisiae deletion strains, locus YNL175C, strain NOP13, stronger effect = lower value 1.03 | S. cerevisiae deletion strains, locus YNL197C, strain WHI3, stronger effect = lower value 1.02 | S. cerevisiae deletion strains, locus YNL224C, strain SQS1, stronger effect = lower value 0.991 | [24] 1.03 | S. cerevisiae deletion strains, locus YOR083W, strain WHI5 (second series), stronger effect = lower value 0.988 | [27] 1
